Assay [1] in a line: stimulators of nuclear beta-catenin in C2C12, primary screen, imaging, WNT3A-conditioned medium, mouse C2C12, NPC library (AID 1117326). Further: reference of the scale not given here. Conditions: stronger effect = higher value.
The nature of assay [2]: stimulators of insulin release from INS-1E, primary screen, cell-based, 5 mM glucose, NPC library (AID 1117329;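 active means compound raises insulin release from rat beta cells at 5 mM glucose, no numeric limit stated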; further: reference of the scale not given here). Particulars: rat INS-1E insulin secretion, at 10 µM, stronger effect = higher value.
The nature of assay [3]: growth inhibition of GSK3B-pretreated HCT116 cells – cell-based, CellTiter-Glo, 0.2 to 20 µM (AID 1117336;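 active means compounds lowering colon cancer cell viability after pretreatment blocking the GSK3B kinase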). Particulars: HCT116 viability after GSK3B inhibitor, at 20 µM, stronger effect = higher value. In general terms: Cellular ATP, detected with luciferase, serves as a proxy for viable cell number.
Assay [4] in a line: inhibition of endothelial tube formation, primary screen, imaging, VEGF stimulated, CD31 staining, tube area, NPC library (AID 1117340;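 active means compound that reduces growth-factor-driven endothelial tube area in a mixed cell culture, no cutoff stated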). Conditions: VEGF-stimulated ADSC/ECFC co-culture, at 10 µM, stronger effect = higher value.
Assay [5] in a line: glucagon-like peptide 1 release enhancers, primary assay, NCI-H716 cell line, NPC library (AID 1117341;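 active means compound raises GLP1 secretion from the human gut endocrine cells, with no numeric limit stated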; further: reference of the scale not given here). Conditions: NCI-H716 cells, at 10 µM, stronger effect = higher value.
Assay [6] can be described thus: HCT116 colon cancer cell growth inhibition, primary screen, CellTiter-Glo luminescence, NPC library (AID 1117342;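 active means compounds that lower survival of HCT116 colon cancer cells in the luminescence readout, no numeric limit stated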). Conditions: at 20 µM (top of the series).
Assay [7] in a line: CellTiter-Glo luminescent readout of SW480 viability loss, NPC library primary (AID 1117343;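 active means compounds that lower viability of the colon cancer cells in the luminescence readout, with no numeric limit stated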). Particulars: CellTiter-Glo luminescence; at 20 µM (top of the series).
Assay [8] in a line: decreased DLD-1 cellular survival, CellTiter-Glo luminescent readout, NPC compound collection, primary HTS (AID 1117346;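 active means compounds that lower survival of DLD-1 colon cancer cells in the luminescence readout, no cutoff given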). Conditions: DLD-1 viability, CellTiter-Glo luminescence; at 20 µM (top of the series).

Each structure is given as a SMILES string. Activity calls are given as the source filed them. Unless noted, no stated cut-off is given here; in the data, active means nuclear beta-catenin stimulation mostly above about 4.2% (no sharp cut-off); inactive means mostly below about 10%.

With `Nc1ccccc1`, the nuclear beta-catenin stimulation in assay [1] (at 10 µM) was 0.6% (inactive); in assay [1] (stimulation, at 2 µM), 2%. Further, the insulin secretion stimulation in assay [2] is -2.4% (inactive). The viability decrease in assay [3] is 4.9% (inactive). In assay [4], the tube area decrease is -9.5% (inactive). The GLP1 secretion stimulation in assay [5] is 1.1% (inactive). The inhibition of viability in assay [6] was -9.9% (inactive). Also, the viability decrease (inhibition) was 59.6% (active) in assay [7] and 26.8% (inactive) in assay [8].

`O=[N+]([O-])c1cc(I)c(O)c(I)c1`: the nuclear beta-catenin stimulation was 18.4% (inactive) in assay [1] (at 10 µM) and 0.7% in assay [1] (stimulation, at 2 µM). Besides, in assay [2], the insulin secretion stimulation was 5.5% (inactive). Also, the viability decrease in assay [3] is 95% (active). For the same compound, the tube area decrease in assay [4] was 106% (active). Also, the GLP1 secretion stimulation in assay [5] was -1% (inactive). Also, the inhibition of viability in assay [6] is 93% (active). For the same compound, the viability decrease (inhibition) in assay [7] is 101% (active); in assay [8] it was 98.8% (active).

Turning to `C[C@]12CC[C@H]3[C@@H](CC=C4C[C@@H](O)CC[C@@]43C)[C@@H]1CC[C@@H]2O`, the nuclear beta-catenin stimulation in assay [1] (at 10 µM) was 2.9% (inactive); in assay [1] (stimulation, at 2 µM), -0.3%. For the same compound, the insulin secretion stimulation in assay [2] is -1% (inactive). The viability decrease in assay [3] was 3.75% (inactive). Moreover, in assay [4], the tube area decrease was -14.6% (inactive). The GLP1 secretion stimulation in assay [5] is -6% (inactive). Moreover, the inhibition of viability in assay [6] is 5.2% (inactive). Further, the viability decrease (inhibition) in assay [7] was 28.6% (inactive); in assay [8], 1.05% (inactive).

On to `CC(C)(C)NCC(O)c1cc(Cl)c(N)c(C(F)(F)F)c1` (stereo unspecified), for which the nuclear beta-catenin stimulation in assay [1] (at 10 µM) is 0.4% (inactive); in assay [1] (stimulation, at 2 µM) it was 1%. For the same compound, the insulin secretion stimulation in assay [2] is -1.6% (inactive). Also, the viability decrease in assay [3] was -16.8% (inactive). Besides, in assay [4], the tube area decrease is -0.3% (inactive). Also, the GLP1 secretion stimulation in assay [5] was -2.3% (inactive). The inhibition of viability in assay [6] was 10.6% (inactive). The values for the viability decrease (inhibition) in assay [7] and in assay [8] were 5.9% (inactive) and -1.7% (inactive), respectively.

As to `C1CN(P2(N3CC3)=NP(N3CC3)(N3CC3)=NP(N3CC3)(N3CC3)=N2)CCO1` (stereo unspecified), the nuclear beta-catenin stimulation in assay [1] (at 10 µM) was -0.2% (inactive); in assay [1] (stimulation, at 2 µM), 0.7%. Moreover, in assay [2], the insulin secretion stimulation is 2.5% (inactive). In assay [3], the viability decrease was 8.1% (inactive). Moreover, the tube area decrease in assay [4] is 86.7% (active). In assay [5], the GLP1 secretion stimulation was -5.1% (inactive). For the same compound, in assay [6], the inhibition of viability is 30.4% (inactive). Moreover, the viability decrease (inhibition) in assay [7] is 17.7% (active); in assay [8] it was 5.5% (inactive).

Take `CN1CCc2cc(Cl)c(O)cc2[C@H]2c3ccccc3CC[C@@H]21`: the nuclear beta-catenin stimulation in assay [1] (at 10 µM) was 1.9% (inactive); in assay [1] (stimulation, at 2 µM), 2.3%. In assay [2], the insulin secretion stimulation is 20.2% (active). Besides, in assay [3], the viability decrease was 16.1% (inactive). Further, in assay [4], the tube area decrease was 24.1% (inactive). In assay [5], the GLP1 secretion stimulation was 5.5% (inactive). In assay [6], the inhibition of viability was 28.5% (inactive). Further, the viability decrease (inhibition) in assay [7] is 46.5% (inactive); in assay [8], 21.2% (inactive).

As to `CCC(=O)O[C@@H]1C=C2CCC3C(CCC4(C)C3CC[C@@H]4OC(=O)CC)C2CC1` (stereo partly specified), the nuclear beta-catenin stimulation in assay [1] (at 10 µM) was -0.9% (inactive); in assay [1] (stimulation, at 2 µM) it was 1.3%. Further, the insulin secretion stimulation in assay [2] was 4.8% (inactive). Also, the viability decrease in assay [3] was 7.6% (inactive). Moreover, the tube area decrease in assay [4] was -11.8% (inactive). Further, in assay [5], the GLP1 secretion stimulation is -4.4% (inactive). The inhibition of viability in assay [6] is 21.4% (inactive). For the same compound, the viability decrease (inhibition) in assay [7] is 13.2% (inactive); in assay [8], 9.9% (inactive).

With `O=C1C(I)=CC(=C(c2cc(I)c(O)c(I)c2)c2ccccc2C(=O)O)C=C1I`, the nuclear beta-catenin stimulation was 43.7% (active) in assay [1] (at 10 µM) and 1.8% in assay [1] (stimulation, at 2 µM). For the same compound, in assay [2], the insulin secretion stimulation was -0.1% (inactive). The viability decrease in assay [3] was 98.7% (active). Moreover, in assay [4], the tube area decrease was 106% (active). In addition, the GLP1 secretion stimulation in assay [5] is -3.3% (inactive). In addition, the inhibition of viability in assay [6] was 99.3% (active). Moreover, the viability decrease (inhibition) in assay [7] and in assay [8] was 100% (active) in each case.

In the case of `Oc1ccc2[nH]cc(CCCCN3CC=C(c4ccccc4)CC3)c2c1`, the nuclear beta-catenin stimulation in assay [1] (at 10 µM) is 12.1% (inactive); in assay [1] (stimulation, at 2 µM) it was 4%. In addition, the insulin secretion stimulation in assay [2] was 1.8% (inactive). Moreover, in assay [3], the viability decrease is 81.3% (active). The tube area decrease in assay [4] was 76.6% (active). The GLP1 secretion stimulation in assay [5] was 5.1% (inactive). The inhibition of viability in assay [6] is 85% (active). Also, the viability decrease (inhibition) in assay [7] was 102% (active); in assay [8], 81.4% (active).

For `C[C@]12Cc3nonc3C[C@@H]1CC[C@@H]1[C@@H]2CC[C@@]2(C)[C@H]1CC[C@]2(C)O`, the nuclear beta-catenin stimulation is 2.5% (inactive) in assay [1] (at 10 µM) and 0.4% in assay [1] (stimulation, at 2 µM). In addition, the insulin secretion stimulation in assay [2] is -2.4% (inactive). The viability decrease in assay [3] is 38.9% (inactive). In assay [4], the tube area decrease is 1.9% (inactive). Moreover, the GLP1 secretion stimulation in assay [5] is 3.3% (inactive). Besides, the inhibition of viability in assay [6] was 1.5% (inactive). In addition, the viability decrease (inhibition) in assay [7] was 118% (active); in assay [8], 61% (active).

As for `O=C(O)CCCCCCNC1c2ccccc2CCc2ccccc21`, the nuclear beta-catenin stimulation in assay [1] (at 10 µM) was -0.3% (inactive); in assay [1] (stimulation, at 2 µM), -1.4%. Besides, in assay [2], the insulin secretion stimulation is -0.2% (inactive). Further, the viability decrease in assay [3] was -7.3% (inactive). For the same compound, the tube area decrease in assay [4] was -4.7% (inactive). Also, the GLP1 secretion stimulation in assay [5] was 0.3% (inactive). For the same compound, in assay [6], the inhibition of viability is -9.4% (inactive). Also, the figures for the viability decrease (inhibition) in assay [7] and in assay [8] were 13.9% (inactive) and -13.1% (inactive), respectively.

For the compound `CCOC(=O)C(c1c(O)c2ccccc2oc1=O)c1c(O)c2ccccc2oc1=O`, the nuclear beta-catenin stimulation in assay [1] (at 10 µM) was -0.3% (inactive); in assay [1] (stimulation, at 2 µM), -0.6%. Also, the insulin secretion stimulation in assay [2] was -0.8% (inactive). Besides, the viability decrease in assay [3] is 13% (inactive). In addition, in assay [4], the tube area decrease was -8.4% (inactive). In assay [5], the GLP1 secretion stimulation is -0.8% (inactive). For the same compound, the inhibition of viability in assay [6] is 5.5% (inactive). The viability decrease (inhibition) in assay [7] is -18.7% (inactive); in assay [8], 3.4% (inactive).

With `C=CCOC(Cn1ccnc1)c1ccc(Cl)cc1Cl` (stereo unspecified), the nuclear beta-catenin stimulation was 4.9% (inactive) in assay [1] (at 10 µM) and 2.5% in assay [1] (stimulation, at 2 µM). Besides, the insulin secretion stimulation in assay [2] is 6.1% (inactive). The viability decrease in assay [3] was -54.8% (inactive). Also, in assay [4], the tube area decrease was 6.3% (inactive). Further, in assay [5], the GLP1 secretion stimulation was 0.8% (inactive). Moreover, the inhibition of viability in assay [6] is 58.1% (active). Further, the viability decrease (inhibition) in assay [7] was 96.7% (active); in assay [8] it was 30.1% (inactive).

With `CCN(CC)N(O)N=O`, the nuclear beta-catenin stimulation was -1.2% (inactive) in assay [1] (at 10 µM) and 0.7% in assay [1] (stimulation, at 2 µM). Further, the insulin secretion stimulation in assay [2] is -0.3% (inactive). The viability decrease in assay [3] was 2.3% (inactive). For the same compound, in assay [4], the tube area decrease was -3.9% (inactive). Moreover, in assay [5], the GLP1 secretion stimulation was -1.7% (inactive). Besides, the inhibition of viability in assay [6] is -0.1% (inactive). For the same compound, the viability decrease (inhibition) in assay [7] is -1.2% (inactive); in assay [8] it was -7.7% (inactive).
